Experimental data reported in PubChem BioAssay AID590 (National Center for Advancing Translational Sciences (NCATS), 2007).
Among all 59,000 compounds or so, about 6,500 (11%) were called active. Not shown: some 15% with an inconclusive outcome. No stated cut-off is given here; in the data, active means max dye-equivalent concentration above about 10 nM; inconclusive means mostly about 1.1 nM to 9.6 nM; inactive means weaker than that. For the sample, actives were picked, then their nearest neighbours and some compounds at random.

test: qHTS Assay for Spectroscopic Profiling in A350 Spectral Region; conditions: Compound autofluorescence, 340/450 nm, Alexa 350 dye-equivalents; stronger effect = higher value

| Compound | max dye-equivalent concentration |
| --- | --- |
| C=CCn1c(SCc2nnc(-c3ccccc3)o2)nnc1C(O)c1ccccc1 (configuration not stated) | inactive |
| CCc1nnc(NC(=O)c2ccc(S(=O)(=O)NC3CCCCC3)cc2)s1 | inactive |
| Cc1ccc(S(=O)(=O)Nc2ccccc2CNc2c(C)n(C)n(-c3ccccc3)c2=O)cc1 | inactive |
| Cc1cc2c(cc1C)NC(c1ccccn1)C1=C(CC(C)(C)CC1=O)N2 (configuration not stated) | inactive |
| Cc1noc(C)c1CSc1nc2cc(S(=O)(=O)N3CCOCC3)ccc2o1 | inactive |
| N#C/C(=C1\CCCN1)c1nc(-c2ccccc2)cs1 | inactive |
| Cc1ccc(C)c(NS(=O)(=O)c2cc(Br)cnc2N)c1 | inactive |
| CCOC(=O)N1CCC(O)(c2cc(C)c(C)cc2C)CC1 | inactive |
| CC(C)C(=O)N1c2ccccc2NC2=C(C(=O)CCC2)C1c1ccc(N(C)C)cc1 (configuration not stated) | inactive |
| Cn1c(=O)c2c(nc(NCCc3ccccc3)n2Cc2ccccc2)n(C)c1=O | inactive |
| CCOC(=O)N1CCN(C(=O)CN(C2CCCCC2)S(C)(=O)=O)CC1 | inactive |
| O=C(COc1ccc2oc3c(c2c1)CCCC3)Nc1ccccn1 | inactive |
| O=C(c1cnccn1)N1CCC[C@@]2(CCN(Cc3ccncc3)C2)C1 | inactive |
| CCOC(=O)CNC(=O)c1nn(-c2cccc(OC)c2)c(=O)c2ccccc12 | inactive |
| COc1ccc2[nH]c3ccc(OC)cc3c2c1 | 150 nM (active) |
| COC(=O)[C@@H](NC(=O)NCc1cccc(OC)c1)C(C)C | inactive |
| COc1ccc(-c2n[nH]c(C)c2-c2ccc(OC)c(OC)c2)c(O)c1 | inactive |
| CCOc1ccc(NC(=O)CC2NCCNC2=O)cc1 (configuration not stated) | inactive |
| Cc1ccc(C)c(NC(=O)C2CC(=O)N(C(C)C)C2)c1 (configuration not stated) | inactive |
| CCN(CC)P(=O)(/C(Cl)=C\Nc1c(C)n(C)n(-c2ccccc2)c1=O)N(CC)CC | inactive |
| Cc1cc(=O)[nH]c(SCC(N)=O)c1C#N | inactive |
| CC(C)C(=O)N1CCN(CCN=CC2=C(O)CC(c3ccco3)CC2=O)CC1 (configuration not stated) | inactive |
| Cc1ccsc1C(=O)OCC(=O)c1cc2ccccc2o1 | inactive |
| Cc1cc(NC(=O)CCC(=O)N(c2ccccc2)C(C(=O)NC2CCCC2)c2ccncc2)no1 (configuration not stated) | inactive |
| O=C(OC1CCOC1=O)c1ccc(-c2nc3ccccc3s2)s1 (configuration not stated) | 1100 nM (active) |
| CC(NC(=O)CSc1nc2c(cc1C#N)CN(C)CC2)c1ccccc1 (configuration not stated) | 26 nM (active) |

| Compound | max dye-equivalent concentration |
| --- | --- |
| CCCN1CCN(CCCNC(=O)CN2C(=O)COc3ccccc32)CC1 | inactive |
| COC(=O)c1ccccc1NC(=O)CN(Cc1ccccc1)S(C)(=O)=O | inactive |
| CC(C[N+](C)(C)C)OC(N)=O (configuration not stated) | inactive |
| COc1ccccc1-c1nc(N2CCN(C)CC2)c2ccccc2n1 | inactive |
| Cn1c(=O)c(-c2ccccc2)nc2cnc(N3CCNCC3)nc21 | 320 nM (active) |
| CCN(C(=O)CSc1ncn[nH]1)c1cccc2ccccc12 | inactive |
| Clc1ccc(Nc2nc(-c3cccs3)cs2)nc1 | inactive |
| O=C(O)CN(Cc1ccco1)S(=O)(=O)c1ccc(F)cc1 | inactive |
| Cc1cc2ccccc2n2c(SCC(=O)N3CCN(C(=O)c4ccco4)CC3)nnc12 | inactive |
| c1ccc(-n2ncc3c(N4CCCC4)ncnc32)cc1 | inactive |
| O=C1CC2(CCCCC2)Oc2ccc(OCC(=O)N3CCOCC3)cc21 | 1100 nM (active) |
| O=C(Nc1nncs1)c1ccccc1NS(=O)(=O)c1cccs1 | 520 nM (active) |
| CCc1cc2c(=O)c(-c3ccon3)c(N)oc2cc1OC | inactive |
| O=C(c1ccc2c(c1)C(=O)N(c1ccc(Cl)cc1)C2=O)N1CCN(c2ccccn2)CC1 | inactive |
| CC(C)c1nc(-c2ccccn2)no1 | inactive |
| CCOC(=O)CSc1nc2c(c(=O)n(Cc3ccccc3Cl)c(=O)n2C)n1C | inactive |
| CCOC(=O)CCCNC(=O)CN1C(=O)NC(CCc2ccccc2)C1=O (configuration not stated) | inactive |
| CCc1nc2oc3ccccc3c(=O)c2c(=O)n1Cc1ccc(OC)cc1 | inactive |
| Cc1ccc(C(=O)COc2cccc(NC(=O)c3ccco3)c2)cc1 | inactive |
| CCOc1nc(-c2ccc(OC)cc2)ccc1-c1noc(-c2cc(OC)c(OC)c(OC)c2)n1 | 81 nM (active) |
| Cn1c(=O)n(C)c2cc(CNc3ccc(N4CCOCC4)c(C(=O)O)c3)ccc21 | 22 nM (active) |
| Cc1ccsc1C(C(=O)NC1CCCCC1)N(C(=O)Cc1cccs1)C1CC1 (configuration not stated) | inactive |
| O=C(Nc1ccccc1)Nc1ccccc1C(=O)NCc1ccco1 | inactive |
| CCn1c(Cc2ccccc2)nnc1SCC(=O)Nc1ccccc1 | inactive |
| CCn1cc(C(=O)N2CCN(Cc3ccc4c(c3)OCO4)CC2)c2cc(OC)c(OC)cc2c1=O | inactive |
| CCn1c(=N)c(C(=O)NCCCOC)cc2c(=O)n3cccc(C)c3nc21 | 20000 nM (active) |
